The target in the assay is furin, P09958. As to the kind of experiment: furin cleavage Z-score vs untreated control; higher = more cleavage, active = 3.5 or more, inactive = 1 or less, 8 variable residues between constant flanks. The method, boiled down: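 Purified furin digested bead-held 8-mer peptide–cDNA fusions at 1:10 enzyme:substrate in 0.01 ml of 50 mM HEPES pH 7.5 with CaCl2 and NaCl for 7.5, 15 or 30 min. The cleavage Z-score compares sequencing counts of released DNA with furin-free reactions on a log scale, with lowess adjustment and median absolute deviation scaling.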
Sequence of furin, P09958 (P09958 whole entry, the tested form may be a part): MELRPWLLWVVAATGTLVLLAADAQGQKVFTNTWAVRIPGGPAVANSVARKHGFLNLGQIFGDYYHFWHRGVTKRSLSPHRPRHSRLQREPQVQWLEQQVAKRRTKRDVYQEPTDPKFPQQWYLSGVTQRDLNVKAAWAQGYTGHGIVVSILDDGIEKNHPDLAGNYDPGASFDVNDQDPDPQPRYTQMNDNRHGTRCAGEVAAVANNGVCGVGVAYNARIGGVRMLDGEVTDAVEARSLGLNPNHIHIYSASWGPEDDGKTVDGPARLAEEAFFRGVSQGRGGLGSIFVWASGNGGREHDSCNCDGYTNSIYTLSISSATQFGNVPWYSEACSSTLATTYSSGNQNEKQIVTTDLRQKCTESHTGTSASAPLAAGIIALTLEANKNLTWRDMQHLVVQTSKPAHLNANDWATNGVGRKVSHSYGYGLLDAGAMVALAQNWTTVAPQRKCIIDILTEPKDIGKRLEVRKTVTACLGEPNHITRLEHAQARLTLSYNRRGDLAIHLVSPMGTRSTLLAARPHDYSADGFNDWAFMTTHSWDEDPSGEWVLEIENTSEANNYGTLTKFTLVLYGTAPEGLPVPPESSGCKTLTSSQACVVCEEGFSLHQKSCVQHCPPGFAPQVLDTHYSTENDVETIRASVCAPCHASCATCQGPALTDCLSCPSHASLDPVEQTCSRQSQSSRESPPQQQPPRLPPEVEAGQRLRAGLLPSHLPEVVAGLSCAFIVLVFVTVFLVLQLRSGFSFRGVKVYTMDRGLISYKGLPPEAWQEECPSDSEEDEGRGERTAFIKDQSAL

This is one part of the list. The true hit rate is not given.

For the sequence CAEVVISTWVAGNASASA [HC125], the “furin cleavage Z-score” value reads like this: (7.5 min) 0.441 (inactive); (15 min) -0.457 (inactive); (30 min) -1.26 (inactive).

Turning to CACGAEITGHAGNASASA [HC1176], the “furin cleavage Z-score” value runs as follows: (7.5 min) -2.29 (inactive); (15 min) -1.09 (inactive); (30 min) -4.52 (inactive).

Turning to CAEVPCHAPSAGNASASA [HC2363], the “furin cleavage Z-score” value (7.5 min) was 0.635 (inactive), the “furin cleavage Z-score” value (15 min) was 1.02 and the “furin cleavage Z-score” value (30 min) was 0.728 (inactive).

As to CARVARERRWAGNASASA [FS-292], the “furin cleavage Z-score” value (7.5 min) was 7.91 (active), the “furin cleavage Z-score” value (15 min) was 11.7 (active) and the “furin cleavage Z-score” value (30 min) is 9.72 (active).

With CARIERVIGAAGNASASA [FS-2212], the “furin cleavage Z-score” value reads like this: (7.5 min) 0.267 (inactive); (15 min) -1.07 (inactive); (30 min) 0.338 (inactive).

Consider CAEVPCHRPWAGNASASA [HC2408], for which the “furin cleavage Z-score” value reads like this: (7.5 min) -0.0166 (inactive); (15 min) 0.18 (inactive); (30 min) 0.457 (inactive).

In the case of CARIERVARVAGNASASA [FS-187], the “furin cleavage Z-score” value by setting is: (7.5 min) 2.36; (15 min) 1.28; (30 min) 4.15 (active).

As to CARQGRVISVAGNASASA [FS-2168], the “furin cleavage Z-score” value runs as follows: (7.5 min) -2.08 (inactive); (15 min) -0.187 (inactive); (30 min) 0.163 (inactive).

For the sequence CARQGRIARVAGNASASA [FS-1608], the “furin cleavage Z-score” value runs as follows: (7.5 min) 4.13 (active); (15 min) 2.36; (30 min) 3.61 (active).

With CARPGRPARVAGNASASA [FS-1159], the “furin cleavage Z-score” value is -0.325 (inactive) (7.5 min), -0.113 (inactive) (15 min) and -0.65 (inactive) (30 min).

Consider CAFCTTPCSGAGNASASA [HC1947], for which the “furin cleavage Z-score” value (7.5 min) came to 1.42, the “furin cleavage Z-score” value (15 min) was -0.358 (inactive) and the “furin cleavage Z-score” value (30 min) was -1.43 (inactive).

Turning to CATGMTTDNLAGNASASA [HC1212], the “furin cleavage Z-score” value runs as follows: (7.5 min) -0.509 (inactive); (15 min) 1.51; (30 min) -0.989 (inactive).

Turning to CAHLNSTALNAGNASASA [HC371], the “furin cleavage Z-score” value reads like this: (7.5 min) 1.65; (15 min) 0.509 (inactive); (30 min) 0.52 (inactive).

As to CAVEPVVFSQAGNASASA [HC646], the “furin cleavage Z-score” value was -0.426 (inactive) (7.5 min), 0.0995 (inactive) (15 min) and -0.8 (inactive) (30 min).

CASMPCSAHLAGNASASA [HC2486]: the “furin cleavage Z-score” value is -0.177 (inactive) (7.5 min), 1.03 (15 min) and -0.00604 (inactive) (30 min).

With CAQEECSQHLAGNASASA [HC1682], the “furin cleavage Z-score” value was -0.746 (inactive) (7.5 min), 0.819 (inactive) (15 min) and 1.15 (30 min).

As to CARQARRVGGAGNASASA [FS-1766], the “furin cleavage Z-score” value (7.5 min) was -0.614 (inactive), the “furin cleavage Z-score” value (15 min) was -0.316 (inactive) and the “furin cleavage Z-score” value (30 min) was -0.000733 (inactive).

Take CARKIRVNGTAGNASASA [FS-2422]: the “furin cleavage Z-score” value (7.5 min) was -0.334 (inactive), the “furin cleavage Z-score” value (15 min) is 0.321 (inactive) and the “furin cleavage Z-score” value (30 min) was -1.68 (inactive).

Regarding CARQVRGVTQAGNASASA [FS-2447], the “furin cleavage Z-score” value (7.5 min) was -1.36 (inactive), the “furin cleavage Z-score” value (15 min) is 0.0563 (inactive) and the “furin cleavage Z-score” value (30 min) is 0.556 (inactive).

For the sequence CARKIRTVGNAGNASASA [FS-1726], the “furin cleavage Z-score” value runs as follows: (7.5 min) 5.44 (active); (15 min) 7.79 (active); (30 min) 7.77 (active).

On to CACVIGGAGNAGNASASA [HC445], for which the “furin cleavage Z-score” value (7.5 min) was -1.36 (inactive), the “furin cleavage Z-score” value (15 min) is -2.02 (inactive) and the “furin cleavage Z-score” value (30 min) is -1.24 (inactive).

As for CARQVRCVGNAGNASASA [FS-3045], the “furin cleavage Z-score” value by setting is: (7.5 min) 3.15; (15 min) 3.4; (30 min) 5.33 (active).

CASGFVSLLAAGNASASA [HC359]: the “furin cleavage Z-score” value reads like this: (7.5 min) 0.181 (inactive); (15 min) 0.268 (inactive); (30 min) 0.641 (inactive).

In the case of CAVFTDNSSPAGNASASA [HC765], the “furin cleavage Z-score” value reads like this: (7.5 min) -0.215 (inactive); (15 min) -0.103 (inactive); (30 min) 0.299 (inactive).

For CAEPLDLPPIAGNASASA [HC1598], the “furin cleavage Z-score” value is, setting by setting: (7.5 min) 0.806 (inactive); (15 min) 1.44; (30 min) 0.441 (inactive).

With CAVPSTEDLVAGNASASA [HC1097], the “furin cleavage Z-score” value was -2.52 (inactive) (7.5 min), -0.505 (inactive) (15 min) and 0.561 (inactive) (30 min).

Regarding CARVRRAWVIAGNASASA [FS-3124], the “furin cleavage Z-score” value by setting is: (7.5 min) 1.98; (15 min) 4.98 (active); (30 min) 7.77 (active).

In the case of CARVRRLVRHAGNASASA [FS-3240], the “furin cleavage Z-score” value is, setting by setting: (7.5 min) 12.5 (active); (15 min) 11.6 (active); (30 min) 9.85 (active).

Regarding CARVMRWNSKAGNASASA [FS-3120], the “furin cleavage Z-score” value was -0.31 (inactive) (7.5 min), 0.804 (inactive) (15 min) and 2.88 (30 min).

As to CARVRRAVRIAGNASASA [FS-2107], the “furin cleavage Z-score” value (7.5 min) was 2.88, the “furin cleavage Z-score” value (15 min) is 2.85 and the “furin cleavage Z-score” value (30 min) was 5.12 (active).

CAASRQAEVIAGNASASA [HC1030]: the “furin cleavage Z-score” value by setting is: (7.5 min) -0.216 (inactive); (15 min) -0.538 (inactive); (30 min) -1.56 (inactive).

In the case of CARVRRRSVQAGNASASA [FS-3175], the “furin cleavage Z-score” value was 0.273 (inactive) (7.5 min), 0.235 (inactive) (15 min) and 0.754 (inactive) (30 min).

For CARVRRANTFAGNASASA [FS-2622], the “furin cleavage Z-score” value (7.5 min) was found to be 3.44, the “furin cleavage Z-score” value (15 min) was 5.83 (active) and the “furin cleavage Z-score” value (30 min) was 5.99 (active).

Take CAAVRRLVGNAGNASASA [FS-1667]: the “furin cleavage Z-score” value is, setting by setting: (7.5 min) -1.38 (inactive); (15 min) -1.34 (inactive); (30 min) -1.08 (inactive).

Regarding CAYQATVCARAGNASASA [HC955], the “furin cleavage Z-score” value was 1.06 (7.5 min), 0.432 (inactive) (15 min) and -1.24 (inactive) (30 min).

On to CAYFVRVQGLAGNASASA [HC616], for which the “furin cleavage Z-score” value runs as follows: (7.5 min) 0.749 (inactive); (15 min) 0.0281 (inactive); (30 min) 0.654 (inactive).

As for CALSTGLIHLAGNASASA [HC503], the “furin cleavage Z-score” value is 1.35 (7.5 min), 0.833 (inactive) (15 min) and 1.12 (30 min).

With CAAAQGYKVLAGNASASA [HC783], the “furin cleavage Z-score” value reads like this: (7.5 min) 0.259 (inactive); (15 min) 0.477 (inactive); (30 min) -0.5 (inactive).

As for CADPDLSDGSAGNASASA [HC1359], the “furin cleavage Z-score” value is -1.03 (inactive) (7.5 min), -0.792 (inactive) (15 min) and -0.78 (inactive) (30 min).

Regarding CAVVCCSMSGAGNASASA [HC2096], the “furin cleavage Z-score” value was -0.582 (inactive) (7.5 min), -1.33 (inactive) (15 min) and -0.463 (inactive) (30 min).

Regarding CARQRRAAGGAGNASASA [FS-2588], the “furin cleavage Z-score” value by setting is: (7.5 min) 4.04 (active); (15 min) 2.03; (30 min) 3.5 (active).

Turning to CARQKKTTGGAGNASASA [FS-3034], the “furin cleavage Z-score” value is -1.15 (inactive) (7.5 min), -0.895 (inactive) (15 min) and -0.562 (inactive) (30 min).

Regarding CARILRSAWGAGNASASA [FS-2684], the “furin cleavage Z-score” value is -1.8 (inactive) (7.5 min), 0.635 (inactive) (15 min) and 0.838 (inactive) (30 min).

Regarding CARQRRAAKGAGNASASA [FS-3230], the “furin cleavage Z-score” value was 5.82 (active) (7.5 min), 8.24 (active) (15 min) and 7.16 (active) (30 min).

Consider CARIRRNAKGAGNASASA [FS-1723], for which the “furin cleavage Z-score” value reads like this: (7.5 min) 9.77 (active); (15 min) 9.21 (active); (30 min) 7.23 (active).

Turning to CARLRRFQKGAGNASASA [FS-2714], the “furin cleavage Z-score” value runs as follows: (7.5 min) -0.592 (inactive); (15 min) -0.736 (inactive); (30 min) -0.569 (inactive).

Take CARPLRDAGGAGNASASA [FS-2357]: the “furin cleavage Z-score” value is 0.0621 (inactive) (7.5 min), -0.105 (inactive) (15 min) and -0.644 (inactive) (30 min).

CARHRRAAGGAGNASASA [FS-2144]: the “furin cleavage Z-score” value reads like this: (7.5 min) 5.47 (active); (15 min) 4.69 (active); (30 min) 5.6 (active).

With CARQRRPHGGAGNASASA [FS-2765], the “furin cleavage Z-score” value runs as follows: (7.5 min) -0.899 (inactive); (15 min) -0.697 (inactive); (30 min) -0.913 (inactive).

On to CARHRRIHSGAGNASASA [FS-2945], for which the “furin cleavage Z-score” value is -0.899 (inactive) (7.5 min), -0.653 (inactive) (15 min) and -0.511 (inactive) (30 min).

The values above are taken from the supplement of paper PMC3545927.
